The whole screen tested about 69,000 compounds, of which about 420 (0.61%) showed an effect of 50% or more. The sample as a whole holds a higher share of strong results than the screen did.
Molecular target: T1, Histidine--tRNA ligase (Leishmania infantum) (UniProt A4I591)
T1 sequence (whole entry): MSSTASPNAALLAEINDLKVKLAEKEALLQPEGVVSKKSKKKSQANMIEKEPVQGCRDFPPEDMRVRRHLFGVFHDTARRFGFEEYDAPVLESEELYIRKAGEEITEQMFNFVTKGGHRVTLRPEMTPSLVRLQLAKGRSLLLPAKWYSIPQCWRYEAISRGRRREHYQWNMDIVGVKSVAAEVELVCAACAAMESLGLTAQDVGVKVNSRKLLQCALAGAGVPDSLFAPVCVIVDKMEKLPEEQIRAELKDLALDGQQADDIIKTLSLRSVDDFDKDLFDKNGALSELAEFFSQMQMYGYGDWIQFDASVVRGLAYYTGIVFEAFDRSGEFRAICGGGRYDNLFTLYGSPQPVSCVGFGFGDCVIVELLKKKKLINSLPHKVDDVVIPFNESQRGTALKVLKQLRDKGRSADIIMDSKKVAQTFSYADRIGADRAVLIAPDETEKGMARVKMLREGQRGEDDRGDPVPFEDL
Assay: Leishmania infantum Histidine tRNA synthetase (LdHisRS)
Type: functional
Parameters: scale not given: in the data most compounds retested in dose-response had high values
Details: 30 µM

Structure (SMILES)	Percent Effect [%]
Cc1ccc(C(=O)N2C[C@@H]3CC[C@H](C2)N(CC2CCC2)C3)s1	21.9
COc1cccc(SCCCn2cnc3c(N)ncnc32)c1	4.08
Cc1cc(=O)n(C)cc1NC(=O)Cc1cccc(Cl)c1	107
Cc1ccc(C(=O)N2[C@@H]3CC[C@H]2CN(C)C(=O)C3)c(=O)[nH]1	15.9
Cn1cnc2c1CCN(Cc1nc(COc3ccc(F)cc3)no1)C2	-98.5
Cc1noc(C)c1C(=O)N1CCC(Nc2cccnn2)CC1	60.5
CCCOc1ccc(C(=O)N2CC[C@H]3CC[C@@H](C2)N3)cc1Cl	9.17
CCn1ncnc1C1CC(=O)NCc2nc(N3CCCC3)sc21 (stereo not drawn)	15.7
CS(=O)(=O)N1C[C@@H](NC(=O)c2ccno2)[C@@H]2OCCC[C@@H]21	-4.54
Cc1nnsc1CN1C[C@H]2CC[C@@H]1CN(Cc1ccc(F)cc1)C2	8.33
CN1C[C@H]2CN(Cc3cccc(OC(F)(F)F)c3)CCN2C1=O	21.6
COc1ccc(C2CC(=O)NCc3nc(N(C)C)sc32)c(O)c1 (stereo not drawn)	10.8
COCc1nc2cc(NCc3ncc[nH]3)ccc2o1	38.4
COc1ccsc1C(=O)NCCNc1ccccc1	11.7
CN1CCN(C(=O)[C@@H]2CC[C@@H]3[C@@H](CCN3c3ncccn3)O2)CC1	14
CC1(C)[C@H]2CC=C(CN3CCCn4nc(CNS(C)(=O)=O)cc4C3)[C@@H]1C2	10.6
CN1CCN(Cc2cccc(NCc3cc[nH]n3)c2)CC1	12.3
Cc1ccc(CN2CC[C@H]3[C@@H]2CCC(=O)N3CCN2CCCC2)s1	5.11
Cc1ccc(CN2C[C@H]3C[C@H](C(=O)Nc4cccnc4)[C@@H](C2)O3)cc1	22
CNc1cc(-c2cccc(CN)c2)c2cc[nH]c2n1	68.7
COCC(=O)NC[C@@]1(COc2cnccn2)C[C@@H](O)[C@@H](O)C1	10.8
O=C(CSc1ccccc1)N1C[C@H]2CC[C@@H]1CN(Cc1ccncc1)C2	12.9
O=C(O)[C@]12CCCN(Cc3cccs3)C[C@H]1CN(c1ncccn1)C2	22.2
CC(C)(C)C(=O)N1CCC(COCc2ccccc2)C1 (stereo not drawn)	8
Cc1nc(-c2ccco2)ccc1C(=O)N1CCc2nnc(N)cc2C1	2.63
CC(C)CN1C(=O)CO[C@@H]2CN(C(=O)N(C)C)C[C@H]21	8.77
CN(Cc1ccco1)[C@@H]1CN(C(=O)c2cnccn2)C[C@@H]2CCCO[C@@H]21	11.3

Structure (SMILES)	Percent Effect [%]
CC(C)CN1C[C@@H]2OCC(=O)N(Cc3nccn3C)[C@@H]2C1	23
CCc1ccc(NC(=O)N2C[C@H]3CC[C@@]4(N=C(C)N(C)C4=O)[C@H]3C2)cc1	24.7
O=C1CC(c2ccc(C(=O)O)cc2)c2ncn(-c3ccccc3F)c2N1 (stereo not drawn)	51.7
Cc1cnc(C(=O)N2C[C@H]3CC[C@@H]2CN(c2cnccn2)C3)cn1	18.6
CCC1CN(CC(=O)NCCN2CCCCCC2)c2ccccc2S1 (stereo not drawn)	51.1
COc1cccc(C2CC(=O)Nc3nc(N)sc32)c1OC (stereo not drawn)	91.4
CS(=O)(=O)N[C@H]1COC[C@@H]2CN(Cc3ccco3)C[C@@H]21	-1.39
COCCN1C[C@H]2CC[C@@H]1CN(C(=O)CCc1n[nH]c(C)c1C)C2	13.9
CCCN1C[C@H]2CC[C@@H]1CN(Cc1ccc(-n3cccn3)cc1)C2	50.8
CN(C)S(=O)(=O)N1CC[C@]2(O)CCN(CCc3cccc(F)c3)C[C@@H]2C1	43.4
O=C(c1cccc(F)c1)N1CC[C@@H]2CN(c3ncccn3)CCO[C@@H]2C1	6
Cc1cc(-c2cnc(C)nc2CN(C)C(=O)c2ccccn2)on1	2.07
CN(C)C(=O)[C@H]1C[C@H]2OCC[C@H]2N(Cc2ccc3c(c2)OCO3)C1	29.4
Cc1cc(C(=O)N2CC[C@@H]3CN(C)S(=O)(=O)[C@@H]3CC2)no1	9.62
O=C(c1ccccn1)N1C[C@@H]2CC[C@H](C1)N(C(=O)CCc1ccsc1)C2	10.4
CC(=O)N1[C@H](Cn2cncn2)C[C@@H]2CN(Cc3cccnc3)CC[C@@H]21	13.9
CCCN(C(=O)c1ccccn1)c1nc2c(s1)CCc1c-2cnn1C	106
CCN(Cc1ccc(O)c(C(=O)O)c1)CC1CCCO1 (stereo not drawn)	16.4
NC(=O)C1=NN2C(=NS(=O)(=O)c3ccccc32)N1	14.8
COc1cc(-n2cc(CCO)cn2)ccc1NC(C)=O	31.6
Cn1ccc(NC(=O)Cc2cccc(F)c2)n1	15.4
CN(C)S(=O)(=O)N1CC[C@]2(O)CCN(c3cc(C#N)ccn3)C[C@@H]2C1	15.7
Cc1cn2nc(N(C)C3CCCN(c4cccnn4)C3)sc2n1 (stereo not drawn)	65.5
CN(C)c1nccc(NCc2cc(-c3ccco3)n[nH]2)n1	34.3
Cc1ccc(C)c(OC(C)C(=O)Nc2cccnc2)c1 (stereo not drawn)	0
CN(C)CC(=O)N1CCc2sc(C(=O)N3CCOCC3)cc21	15.8
